# SMN2 splice up: increases expression of the SMN2 splice variant. HEK293 SMN2-luciferase splicing reporter, luminescence, 30-36 h. Potency, µM (series often up to 46.1 µM), for inactives: at the highest dose activity change, positive = activation, usual class: activators. 210,000 compounds, 2.8% hits; also: % of control where 0% means no effect; nearly all actives have a fitted effect of over 55% in size
#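 HEK293 cells carry an SMN2 […]–luciferase reporter in which exon 7 inclusion puts luciferase in frame. Cells were plated 10-12 h before compound addition, then incubated 30-36 h at 37C. ONE-Glo luminescence was read; sodium butyrate at 4.5 mM final served as control.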
# KinaseGlo FLuc: blocks Kinase-Glo luciferase, a counter-screen artifact | Q27757 | Kinase-Glo luciferase, ATP luminescence, 8 min | Potency, µM (doses to about 38.3 µM), for inactives: at the top dose activity change, negative = inhibition, most hits filed as inhibitors | 200,000 compounds, 0.28% hits | AID 1379; also: % is scaled to controls: 0 for no effect and ±100 for the full control effect; nearly all actives have a fitted effect of over 60% in size
#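 Light output from Kinase-Glo luciferase with luciferin and 10 uM ATP in 50 mM imidazole pH 7.2, KCl, MgCl2, Tween 20, BSA; compound pin-delivered, 8-min ambient incubation, then luminescence read.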
# FLuc modulator: firefly luciferase modulation, counter-screen for miR-21 project; Potency, µM (highest dose often 57.5 µM), for the others: top-dose activity change, negative = inhibition, hits mostly inhibitors; purified FLuc, Km substrates, luminescence inhibition; P08659; 360,000 compounds, 6.9% hits; AID 588342;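 also: plate controls were vehicle for no effect and reference inhibitor for full effect; nearly all actives have a fitted effect of over 55% in size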
# Target sequence (P08659 whole entry, looked up): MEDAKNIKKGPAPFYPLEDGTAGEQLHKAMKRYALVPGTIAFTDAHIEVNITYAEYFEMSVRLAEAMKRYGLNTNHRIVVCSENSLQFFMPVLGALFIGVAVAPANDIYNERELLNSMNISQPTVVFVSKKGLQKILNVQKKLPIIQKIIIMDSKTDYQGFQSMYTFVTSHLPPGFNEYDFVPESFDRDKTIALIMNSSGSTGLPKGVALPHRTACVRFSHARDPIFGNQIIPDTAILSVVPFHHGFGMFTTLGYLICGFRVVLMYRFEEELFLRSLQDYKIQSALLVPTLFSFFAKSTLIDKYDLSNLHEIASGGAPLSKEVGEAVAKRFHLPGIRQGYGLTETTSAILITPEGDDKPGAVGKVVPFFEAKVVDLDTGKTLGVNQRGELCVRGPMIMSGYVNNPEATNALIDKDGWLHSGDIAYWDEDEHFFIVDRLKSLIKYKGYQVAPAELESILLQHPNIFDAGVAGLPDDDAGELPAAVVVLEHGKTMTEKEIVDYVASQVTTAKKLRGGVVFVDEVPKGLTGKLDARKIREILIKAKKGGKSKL
#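 Purified P. pyralis luciferase (10nM final) with 10uM D-luciferin and 10uM ATP (Km levels) in 50mM Tris acetate pH 7.5, 10mM Mg acetate, 0.01% Tween-20, 0.05% BSA; qHTS 6-point titration, ~60 µM downward; luminescence read.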
# ELG1 genotoxic: induces genotoxicity in HEK293T cells with luciferase-tagged ELG1; 330,000 compounds, 1.3% hits; HEK293T ELG1-luciferase reporter, luminescence, 16 h; AID 504466; Potency, µM (doses to about 46 µM), for the others: at the top dose activity change, positive = activation, usual class: activators; also: % of control where 0% means no effect; nearly all actives have a fitted effect of over 60% in size
#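 Cells (2,000/well) expressing the ELG1-luciferase fusion are dosed by pin tool and kept 16 hr at 37 °C, 5% CO2. Signal comes from ONE-Glo luciferase reagent after 30 min at room temperature.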
# Rab9 promoter act: activates the Rab9 promoter | Huh7 Rab9 promoter-luciferase reporter, luminescence, 24 h | AID 485297 | Potency, µM (highest dose often 9.22 µM), for inactives: top-dose activation, negative = inhibition, usual class: activators | 320,000 compounds, 2.8% hits; also: % of control where 0% means no effect; nearly all actives have a fitted effect of over 60% in size
#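 Luminescence read-out: Huh7 cells stably expressing Rab9-luciferase, treated 24 h with compound at 37 °C, then lysed with luciferase reagent for 10 min at ambient before reading.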
# NPC1 prom act: NPC1 promoter activation. Huh7 NPC1 promoter luciferase reporter, 24 h. Potency, µM (highest dose often 9.22 µM), without a hit: at the highest dose activation, actives largely listed as activators. 320,000 compounds, 2.4% hits. AID 485313; also: % of control where 0% means no effect; nearly all actives have a fitted effect of over 60% in size
#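 Luciferase expression driven by the NPC1 promoter was measured in stably transfected Huh7 cells after a 24 h compound incubation, using a luciferase reagent and a luminescence read.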
# Numbers without * were called inactive; ? = inconclusive; · = no result shown; ! = not confirmed by another sample; [ ] = another dose, or the depositor's remark. Compounds with a hit are over-represented: about 7.3% of the library has one in this group of screens. Calls follow the shape of the dose curve; as a rule, active = well fitted curve in the direction sought with a large enough effect; inconclusive = small, poorly fitted or top-dose-only effect, or another doubt; inactive = no such curve, though single readings can be large; an effect the other way counts as inactive or inconclusive. Potency is read from the fitted curve at half-maximal effect.
SMILES,SMN2 splice up,KinaseGlo FLuc,FLuc modulator,ELG1 genotoxic,Rab9 promoter act,NPC1 prom act
Cc1cc(C(=O)NCCC2=CCCCC2)ccc1[N+](=O)[O-],·,-4%,12µM*,?,1.8µM*,4.5µM*
Cc1nc(S/C(=C/c2ccc(-c3ccc(Cl)cc3)o2)C(=O)O)n[nH]1,-36%,0%,8.5µM*,6%,-1%,13%
C=CCN(C(=O)Nc1ccc(OC)cc1)c1nnc(-c2ccncc2)s1,·,·,-13%,-10%,2%,4%
COC(=O)/C=C/COc1ccccc1[N+](=O)[O-],9%,-3%,21µM*,15%,?,24%
CCN(CC)CCNC(=O)CCn1c(=O)c2cccn2c2cccnc21,·,·,2%,·,·,·
Clc1ccc(Br)cc1-c1nc(-c2ccncc2)no1,?,-2%,?,21µM*,22%,2%
CC(=O)c1cccc(Nc2nc(=O)c3cccnc3s2)c1,-7%,9%,?,?,1%,2%
COCCCNC(=O)CC1C[C@H](C(=O)N(C(C)C)C(C)C)[C@@]2(C)c3[nH]c4ccc(OC)cc4c3CCN2C1=O (some centres undefined),·,·,·,4%,·,·
COc1ccccc1NC(=O)C(=O)NCC(c1ccco1)N1CCc2ccccc2C1 (centres undefined),·,·,-2%,11%,-3%,-3%
O=C(C#Cc1ccccc1)Nc1ccccc1F,·,·,1.9µM*,17%,?,?
O=C(O)Cc1sc(-c2ccc(Cl)cc2)nc1-c1ccccc1,21%,-2%,17µM*,1%,-1%,4%
CCN(c1ccccc1)S(=O)(=O)c1nnc(NC(=O)c2ccco2)s1,·,·,0.21µM*!,-1%,0%,2%
COc1ccc(C2CC(=O)c3sc(N)nc3C2)cc1 (centres undefined),5%,-4%,-16%,3%,18%,8%
COc1ccc(S(=O)(=O)n2[nH]c(=O)c(CCO)c2C)cc1,·,·,-1%,-2%,1%,-3%
Cc1ccc(C)c(S(=O)(=O)Nc2ccccc2C(=O)Nc2cc(C)on2)c1,-22%,-2%,-2%,-7%,3%,-5%
COc1ccc(-c2noc(N3CCC(C(=O)Nc4cccc(OC)c4)CC3)n2)cc1,·,·,-20%,-6%,17%,4%
CCN1C(=NCCCCO)N[C@@H](c2cccc(F)c2)C(C(=O)OC)=C1C,·,·,5%,-2%,-5%,-5%
COc1ccc(NC(=O)Nc2ccc(N(C)C)cc2)cc1,13µM*,3%,3µM*,?,2.2µM*,2.5µM*
COc1cccc(C(=O)Nc2cc3c(cc2Cl)OCCCO3)c1,10µM*,-6%,3µM*,?,1.8µM*,3.2µM*
Cc1ccc2nc(-c3ccccc3)cn2c1,0.5µM*,8.9µM*,0.12µM*,?,?,0.11µM*
N#Cc1c(NC(=O)c2nc3ncccn3n2)sc2c1CCCCC2,7.9µM*,-7%,13µM*,2.3µM*,4.5µM*,1.8µM*
Cc1cccc(NC(=O)C2COc3ccccc3O2)n1 (centres undefined),·,·,?,7%,20%,30%
CCOC(=O)c1ccc(NC(=O)C2(c3ccc(Cl)cc3)CCCC2)cc1,-34%,-2%,3%,-2%,-2%,-2%
COc1ccc(/C=N\NC(=O)c2ccc(F)cc2)cc1COc1cc(F)ccc1[N+](=O)[O-],·,·,2%,-13%,-10%,-18%
Cc1cc(/C=N/Nc2nc(N)ncc2[N+](=O)[O-])c(C)n1-c1ccccc1F,·,·,0.048µM*,?,-17%,?
SMILES,SMN2 splice up,KinaseGlo FLuc,FLuc modulator,ELG1 genotoxic,Rab9 promoter act,NPC1 prom act
Cc1cc2ccc3ccccc3c2cc1CN(C)C,·,·,7.6µM*,6%,24%,10%
OCC[C@H]1C[C@@H](O)[C@H](O)[C@]2(CCCc3ccccc3O2)O1,·,·,12%,-2%,1%,1%
CCOC(=O)c1oc2cc(O)c(CC)cc2c(=O)c1-c1cscn1,14%,2%,-19%,2%,-6%,1%
COc1ccc(-c2noc(-c3ccc(Br)o3)n2)cc1,·,·,2.4µM*,?,2µM*,3.2µM*
CCOC(=O)c1sc(NC(=O)CSc2nnnn2-c2ccccc2)c(C(=O)OCC)c1C,-38%,-7%,7%,3%,1%,-7%
COc1cc2ccccc2cc1C(=O)Nc1ccc2oc(-c3ccccc3)nc2c1,12%,·,0%,·,·,·
COc1ccc(-c2csc(Nc3ccc(C)cn3)n2)cc1,·,-2%,-5%,2%,-4%,-5%
O=C(Nc1ccccn1)c1ccc2c(c1)OCCO2,2.5µM*,?,6.7µM*,8%,0.63µM*,1.1µM*
CCn1cc(/C=N\NC(=O)c2c[nH]c3ccccc23)c(C)n1,27%,0%,21µM*,4%,19%,15%
COc1ccc(Nc2ncnc3c2c(-c2ccccc2)cn3-c2ccc(C)c(Cl)c2)cc1OC,·,·,0%,·,·,·
CCOC(=O)Cc1csc(NC(=S)NC(=O)c2ccccc2Br)n1,·,-2%,21µM*,4%,-2%,-4%
Cc1nc2cc(NC(=O)N3c4ccccc4CC3C)ccc2n1C (centres undefined),2.8µM*,-7%,1.7µM*,?,0.45µM*,0.5µM*
Nc1c(C(=O)Nc2ccc3c(c2)OCCO3)nnn1CCc1ccccc1,?,0%,15µM*,?,10%,-2%
Cc1csc(NC(=O)c2cccc(C)c2C)n1,·,·,15µM*,?,2.8µM*,3.2µM*
O=C(Nc1ccc(C(=O)N2CCCCC2)cc1)c1nsc2ccccc12,·,·,1.3µM*,·,·,·
C[C@@H](C(=O)Nc1ccc2c(c1)OCO2)n1c(=O)[nH]c2ccccc2c1=O,·,·,4%,3%,5%,-5%
CC(=O)Nc1ccc2nc(-c3cccn3C)[nH]c2c1,·,·,?,?,?,27%
Cc1ccc(C(=O)COC(=O)c2cnccn2)cc1C,6%,-2%,21µM*,1%,1%,1%
COc1cccc(/C=N/Nc2cc(Cl)nc(C)n2)c1O,·,-2%,3µM*,7%,2%,?
Cc1cccc(Cn2c(SCC(=O)Nc3ccccc3)nc3c2c(=O)[nH]c(=O)n3C)c1,14%,2%,1%,-14%,0%,-3%
CCOc1ccc(N=Nc2c(N)[nH][nH]c2=O)cc1,?,?,11µM*,?,?,?
COc1ccc(/C=N/NC(=O)c2ccccc2OCc2ccccc2)c(OC)c1,-14%,0%,17µM*,-12%,1%,-2%
Cc1cc2nc(-c3ccc(=O)[nH]c3)n(Cc3ccccc3)c2cc1C,·,·,15µM*,?,11%,-4%
COc1ccc(-c2csc(NC(=S)NC(=O)c3cccs3)n2)cc1OC,-8%,-1%,?,-9%,-5%,-3%

# Assay outcomes from PubChem.
